# High-throughput results (PubChem BioAssay)
# IDH1 R132H inh – human IDH1 R132H inhibition | O75874 | IDH1-R132H enzyme, NADPH consumption, diaphorase/resazurin fluorescence | Potency, µM (highest dose often 76.6 µM), inactives show at the highest dose activity change, negative = inhibition, usual class: inhibitors | 0.093% of 390,000 active | AID 602179; further: on the % scale 0 is the no-effect control and ±100 the full control effect; nearly all actives have a fitted effect of over 65% in size
# Target sequence (O75874 whole entry R132H, stated change not applied): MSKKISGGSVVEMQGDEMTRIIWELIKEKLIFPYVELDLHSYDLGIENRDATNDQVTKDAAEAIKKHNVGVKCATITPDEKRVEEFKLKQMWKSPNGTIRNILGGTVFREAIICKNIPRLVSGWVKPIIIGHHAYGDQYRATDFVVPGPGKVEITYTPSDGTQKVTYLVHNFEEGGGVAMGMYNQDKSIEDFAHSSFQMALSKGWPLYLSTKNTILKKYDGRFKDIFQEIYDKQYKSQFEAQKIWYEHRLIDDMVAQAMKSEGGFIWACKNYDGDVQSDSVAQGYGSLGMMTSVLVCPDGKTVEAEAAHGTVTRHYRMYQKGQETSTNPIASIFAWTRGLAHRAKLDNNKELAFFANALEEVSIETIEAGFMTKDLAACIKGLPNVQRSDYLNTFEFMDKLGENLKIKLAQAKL
#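 IDH1-R132H (0.5 ug/mL dispensed) in pH 7.5 Tris buffer was preincubated 30 min with compound, then given a substrate mix of 0.016 mM NADPH and 2 mM alpha-KG for 80 min at room temperature; remaining NADPH was read by diaphorase/resazurin fluorescence.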
# TrxR1 substrate – substrates of rat thioredoxin reductase 1. O89049. purified TrxR1 substrate turnover, NADPH consumption readout. 0.01% of 390,000 active. AID 588456. Potency, µM (top dose mostly 114 µM), for the others: at the top dose activity change, negative = substrate turnover; further: on the % scale 0 is the no-effect control and ±100 the full control effect; nearly all actives have a fitted effect of over 50% in size
#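 Rat TrxR1, dispensed at 90 nM, was prereduced with 400 uM NADPH (final) for 5 min at ~22 deg C, then incubated with compound 15 min before 400 uM selenite. A first-read NADPH fluorescence drop versus no-compound background flagged substrates.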
# Apoferritin bind – candidate novel general anesthetic via apoferritin binding; P02791; apoferritin/1-aminoanthracene competitive binding, fluorescence; Potency, µM (titrated, usually from 77.5 µM), for the others: top-dose activity change, negative = displacement, actives largely listed as inhibitors; 0.074% of 350,000 active; further: on the % scale 0 is the no-effect control and ±100 the full control effect; nearly all actives have a fitted effect of over 20% in size
# Target sequence (P02791 2-175 limits assumed): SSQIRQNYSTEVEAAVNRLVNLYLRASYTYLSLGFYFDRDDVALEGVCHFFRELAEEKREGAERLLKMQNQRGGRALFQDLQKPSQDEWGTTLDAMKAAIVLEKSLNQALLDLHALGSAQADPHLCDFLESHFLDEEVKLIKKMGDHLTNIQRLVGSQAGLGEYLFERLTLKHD
#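 Probe: 1-aminoanthracene (50% saturated, PBS). Protein: horse-spleen apoferritin, 10 uM. Incubation: 10 min, room temperature. Detection: 380 nm excitation, 535 nm emission. Analysis: normalized response, four-parameter Hill.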
# 12-LOX inh – ALOX12 (human) lipoxygenase inhibition; P18054; purified 12hLO, xylenol orange hydroperoxide absorbance; Potency, µM (titrated, usually from 108 µM), for inactives: at the top dose activity change, negative = inhibition, actives largely listed as inhibitors; 1.1% of 580,000 active; AID 1671190; further: on the % scale 0 is the no-effect control and ±100 the full control effect
#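 Purified human 12hLO (150 nM final) in 25 mM Hepes, 0.01% Triton X-100, pH 7.0 was preincubated 15 min at room temperature with compound. Then 40 uM arachidonic acid was added, 30 min. Hydroperoxide was read by Fe-XO absorbance ratio 573/405 nm.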
# rTrxR1 inhibitor – inhibitors of rat thioredoxin reductase 1; Potency, µM (series often up to 114 µM), without a hit: at the highest dose activity change, negative = inhibition, hits mostly inhibitors; recombinant rTrxR1, NADPH fluorescence consumption, selenite substrate; AID 588453; 1% of 390,000 active; further: on the % scale 0 is the no-effect control and ±100 the full control effect; nearly all actives have a fitted effect of over 65% in size
#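 Rat TrxR1 (90 nM in the dispensed reagent) was pre-reduced with 400 uM NADPH for 5 min at room temperature, then incubated with compound for 15 min. After 400 uM selenite was added, NADPH fluorescence (Ex 340/Em 450 nm) was followed for 8 min.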
# GRP78 ERSR act – inducers of ER stress response in human glioma cells; 0.02% of 420,000 active; AID 602332; U87-MG GRP78 promoter luciferase reporter, 16 h; Potency, µM, without a hit: at the highest dose activation, usual class: activators; further: series mostly up to about 76 µM; % of control where 0% means no effect; nearly all actives have a fitted effect of over 35% in size
#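 Stably transfected U87-MG human glioma cells carrying a GRP78-based luminescent sensor were seeded at 1000 cells/well, pin-dosed with compounds and incubated 16 h. Luciferase reagent was then added, and end-point luminescence was read after 10 min at room temperature.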
# Numbers without * were called inactive; ? = inconclusive; / = not tested or not shown; [ ] = dose if it differs, or a comment. This is a sample that favours compounds with a hit; in the whole collection about 1.7% have one here. The call rests on the fitted dose curve; in most records, active means well fitted curve in the direction sought with a large enough effect; inconclusive means small, poorly fitted or top-dose-only effect, or another doubt; inactive means no such curve, though single readings can be large; an effect the other way counts as inactive or inconclusive. Potency means the concentration at half of the fitted maximal effect.
SMILES,IDH1 R132H inh,TrxR1 substrate,Apoferritin bind,12-LOX inh,rTrxR1 inhibitor,GRP78 ERSR act
CC(C)[C@H](NC(=O)CC1CCCC1)C(=O)N1CCC[C@H]1C(=O)NCc1ccccc1,/,/,/,-1.5%,/,/
Nc1ccc(O)cc1C(=O)OCC(=O)C12CC3CC(CC(C3)C1)C2,-1.3%,15.0%[57.1 µM],31.6µM*,?,3.6%[57.1 µM],14.3%
CC(C)(CC(=O)O)CC(=O)Nc1ccc(Oc2ccccc2)cc1,/,/,/,-25.9%,/,/
C=C(C)C1CC=C(C)/C(=N\NC(=S)Nc2ccc(C)cc2)C1 (centres undefined),-1.0%,-4.9%,4.7%,22.4µM*,-10.4%,-2.7%
NS(=O)(=O)c1ccc(NC(=S)Nc2ccc(S(=O)(=O)N3CCCC3)cc2)cc1,3.6%,-2.9%[57.1 µM],-8.3%,4.6%,?,-2.2%
COc1ccc(C(=O)/C=C/C(=O)N(CC(=O)NC2CCCCC2)Cc2cccs2)c(O)c1,-3.7%,2.9%,-23.3%,?,1µM*,7.6%
Cc1ccc(-n2nc3cc(C)c(NC(=S)NC(=O)/C=C/c4ccco4)cc3n2)cc1,-1.6%,9.7%[57.1 µM],-20.3%,44.7µM*,-30.0%,-2.1%
COc1ccc(NC(=O)CN2C(=O)NC3(CCOCC3)C2=O)cc1,/,/,/,19.3%,/,/
N[n+]1cccc2ccccc21,/,/,/,17.8µM*,/,/
COc1cccc(NC(=O)c2cnc(NS(=O)(=O)c3ccccc3)nc2)c1,0.1%,/,/,?,/,-2.8%
N#CC(C#N)=NNc1ccc(S(=O)(=O)N2CCCCC2)cc1,-18.5%,-11.9%,-25.2%,?,31.6µM*,-4.9%
CCOC(=O)N1CCC(N2CCN(c3cc(C)ccc3C)CC2)CC1,1.4%,2.9%,-17.6%,6.31µM*,12.3%,-4.9%
CN(Cc1ccccc1)Cc1cn([C@H]2CO[C@H]3[C@@H]2OC[C@@H]3NS(=O)(=O)c2cccc3cccnc23)nn1,/,/,/,60.2%,/,/
CC(C)COc1ccc(CNC(=S)Nc2ccccc2)cc1Cl,-5.5%,2.4%,-13.1%,31.6µM*,11.6%,-2.4%
COc1ccc(S(=O)(=O)/N=C2/NC(=O)/C(=C/c3ccco3)S2)cc1,1.7%,-0.6%[57.1 µM],-18.8%,17.8µM*,-17.0%[57.1 µM],-6.6%
COc1ccc(NS(=O)(=O)c2ccc(NC(=S)NC(=O)c3cccc(F)c3)cc2)nn1,2.0%,-12.6%,10.2%,39.8µM*,?,-3.1%
COc1ccc(C(=O)O)cc1NC(=S)NC(=O)c1ccc(-c2ccc(Cl)cc2)o1,-5.0%,1.8%[57.1 µM],-6.3%,?,-14.5%[57.1 µM],-1.9%
CCN1CCN(c2ccc(NC(=O)c3ccc(Br)o3)cc2)CC1,-5.4%,1.2%,-14.8%,18.9%,14.7%,-3.9%
C(=N\N(Cc1ccccc1)c1ccccc1)/c1cccnc1,0.3%,-18.3%,-4.4%,?,-24.5%,-6.3%
COc1ccc(CCNC(=S)Nc2ccc(C(C)C)cc2)cc1,2.4%,-7.3%,-5.6%,39.8µM*,6.7%,-0.8%
CCCc1cc(=O)oc2c(CN(CC)CC)c(O)c(Cl)cc12,-1.8%,953.1%,541.4%,-14.3%,17.8µM*,0.7%
COc1cc(-c2nc3ccc(Cl)cn3c2Nc2ccc3c(c2)OCCO3)ccc1O,-11.7%,20.1%,-4.2%,7.94µM*,-1.9%,-5.1%
COc1ccccc1S(=O)(=O)N(C)C[C@H]1Oc2cc(C#CCC3CCCC3)ccc2S(=O)(=O)N([C@H](C)CO)C[C@H]1C,-2.3%,/,/,20µM*,/,?
CC(C)(C)CC(=O)Nc1ccc(Nc2ccccc2)cc1,1.1%,4.2%,8.91µM*,-18.0%,19.7%,4.5%
Cc1ccc(S(=O)(=O)N2CCN(c3nc(-c4cccnc4)nc4ccccc34)CC2)cc1,/,3.4%,/,?,-28.5%,/
Cc1ccc(C(=O)N/C(=C/c2ccco2)C(=O)NCC2CCCO2)cc1 (centres undefined),4.7%,-17.3%,-8.8%,-14.8%,?,-1.3%
COc1ccc(-c2cc(NC=O)c3ncc(-c4ccc(OC)c(OC)c4)n3c2)c(OC)c1,/,/,/,56.2µM*,/,-3.7%
CN(C)S(=O)(=O)c1cccc(NC(=S)NC(=O)c2ccco2)c1,2.2%,-3.3%,/,?,?,-1.2%
CCOc1ccccc1NC(=O)CSc1nc2c(=O)[nH]cnc2n1-c1ccc(C)cc1,/,/,/,33.8%,/,/
N#Cc1ccc(CCC(=O)NCc2cccc(F)c2)cc1,/,/,/,-22.2%,/,/
